Compound activity from PubChem.
Autofluor 339 = intrinsic fluorescence of library compounds, ex339/em460 – biochemical, MLSMR library, data from DPM-DC assay, artefact control, profiling panel. compound autofluorescence, ex339/em460 nm, NADH buffer; stronger effect = higher value; 1 = no-compound wells, NADH background. 65,000 tested, 5.5% active. fluorescence fold increase at 10 µM;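 active = at 10 µM, mean starting fluorescence two-fold or more over control wells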;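 note: signal is the first read of a kinetic run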
Spn PMK inh = S. pneumoniae PMK inhibitors, primary screen, biochemical, mevalonate pathway, pilot trial included. purified PMK, PK/LDH-coupled NADH absorbance 340 nm. inhibition, % at 10 µM. 65,000 tested, 0.49% active;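 active = top-ranked compounds by inhibition in the single 10 µM screen, taking a fixed number of the strongest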;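 note: 0% = full reaction with DMSO carrier and 100% = background rate without enzyme reaction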
Abs 340nm = compound light absorbance at 340 nm, profiling panel, artefact control, biochemical, MLSMR library, data from PS, PMK, MK assays | compound absorbance at 340 nm, fold over control | fold change at 10 µM | 65,000 tested, under 10 active;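 active = at 10 µM dose, initial 340 nm absorbance at least 2 fold that of control wells; inactive = change under 2 fold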;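 note: initial absorbance extrapolated from kinetic A340 decline of NADH oxidation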
NADH coupling = inhibitors of PK/LDH coupling enzymes, profiling panel, artefact control, biochemical, MLSMR library. coupled PK/LDH NADH assays, four targets. IC50, µM (titrated, usually from 10 µM), without a hit: top-dose inhibition. 65,000 tested, 0.02% active;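 active = single-dose screening hits from any of four coupled enzyme assays that gave an IC50 when retested across doses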;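 note: the DPM-DC format reads NADH fluorescence rather than 340 nm absorbance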
Spn MK inh = S. pneumoniae MK inhibitors, primary screen, biochemical, PK/LDH-coupled NADH absorbance. inhibition, % at 10 µM. mevalonate kinase [Streptococcus pneumoniae D39]. 65,000 tested, 0.48% active. purified MK, PK/LDH-coupled NADH absorbance 340 nm;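 active = ranked among the strongest by inhibition in the single 10 µM screen, a fixed top-ranked set picked for dose follow-up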
Spn DPM-DC inh = S. pneumoniae DPM-DC inhibitors, primary screen, biochemical, PK/LDH-coupled NADH fluorescence. purified DPM-DC. 65,000 tested, 0.49% active. calls only at 10 µM. AID 556, 2006;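 active = the 320 compounds with the highest percent inhibition in the single-dose primary screen, excluding strongly autofluorescent ones, cut at about 32% in these data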;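 note: kinetic rate of NADH fluorescence loss reporting ADP formed by the decarboxylase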
* marks the source's active call; other numbers are inactive results. This is a sample that favours compounds with a hit; in the whole collection about 6.8% have one here.

`CCOc1ccc(N(Cc2cc3cc(OC)ccc3[nH]c2=O)C(=O)C2CCCO2)cc1` (centres undefined) gave Autofluor 339 3*, Spn PMK inh 0, Abs 340nm 1.1, NADH coupling 8%, Spn MK inh 1 and Spn DPM-DC inh inactive.
Screening Cc1cc(=O)[nH]c2c(C)c(N)ccc12 returned Autofluor 339 3.9*, Spn PMK inh 13, Abs 340nm 1.1, NADH coupling 12% and Spn MK inh 10.
Screening Cc1c(NC(=O)CN2C(=O)c3ccccc3S2(=O)=O)c(=O)n(-c2ccccc2)n1C returned Autofluor 339 1.1, Spn PMK inh 6, Abs 340nm 1, NADH coupling 5%, Spn MK inh 9 and Spn DPM-DC inh inactive.
`Cn1c(C(=O)NCC2CCCO2)cc2c(=O)n3ccccc3nc21` (centres undefined) gave Autofluor 339 5*, Spn PMK inh 9, Abs 340nm 1.1, NADH coupling 9% and Spn MK inh 9.
O=C(NCC(=O)N(CC1CCCO1)C(C(=O)NC1CCCC1)c1cccnc1)c1ccco1 (centres undefined) was read as Autofluor 339 1, Spn PMK inh 16, Abs 340nm 1, NADH coupling 5%, Spn MK inh 0 and Spn DPM-DC inh inactive.
Cc1c(OC(=O)CNC(=O)OC(C)(C)C)ccc2c3c(c(=O)oc12)CCC3 was read as Autofluor 339 3.9*, Spn PMK inh 3, Abs 340nm 1, NADH coupling 6% and Spn MK inh 8.
CCN(CC)CCn1cnc2c([nH]c3cccc(OC)c32)c1=O was read as Autofluor 339 3.7*, Spn PMK inh 12, Abs 340nm 1, NADH coupling 9% and Spn MK inh 6.
Screening Cc1cc(C(=O)NCC2CCCO2)n(-c2ccccc2)n1 (centres undefined) returned Autofluor 339 1.1, Spn PMK inh 20, Abs 340nm 1.1, NADH coupling 11%, Spn MK inh 13 and Spn DPM-DC inh inactive.
Cc1cc(C)c2c(=O)n(CC(=O)N3CCC(Cc4ccccc4)CC3)sc2n1 was read as Autofluor 339 1.2, Spn PMK inh 7, Abs 340nm 0.99, NADH coupling 12%, Spn MK inh 19 and Spn DPM-DC inh active.
Cc1c(O)ccc2c3c(c(=O)oc12)CCCC3 was read as Autofluor 339 3.9*, Spn PMK inh 8, Abs 340nm 1.1, NADH coupling 9% and Spn MK inh 9.
`CN(C)CCNc1oc(COc2ccc(-c3ccccc3)cc2)nc1C#N` gave Autofluor 339 1.1, Spn PMK inh 7, Abs 340nm 1, NADH coupling 6%, Spn MK inh 10 and Spn DPM-DC inh inactive.
Screening Cc1cc(C(=O)NCCCn2ccnc2)cs1 returned Autofluor 339 1.1, Spn PMK inh 4, Abs 340nm 1, NADH coupling 4%, Spn MK inh 6 and Spn DPM-DC inh inactive.
For O=C(COC(=O)c1cc(=O)[nH]c2ccccc12)NC(=O)NC1CCCCC1 the results were Autofluor 339 2*, Spn PMK inh 13, Abs 340nm 1.1, NADH coupling 9%, Spn MK inh 0 and Spn DPM-DC inh inactive.
N#Cc1nc(COc2ccc(-c3ccccc3)cc2)oc1NCCCN1CCOCC1 was read as Autofluor 339 1.1, Spn PMK inh 0, Abs 340nm 1, NADH coupling 2%, Spn MK inh 7 and Spn DPM-DC inh inactive.
For COCCn1nnnc1CN(Cc1cc2cc(OC)c(OC)cc2[nH]c1=O)C1CCCC1 the results were Autofluor 339 2.7*, Spn PMK inh 8, Abs 340nm 1.2, NADH coupling 8%, Spn MK inh 1 and Spn DPM-DC inh inactive.
O=C(COc1ccccc1)Nc1nnc(-c2ccc(Cl)s2)o1 was read as Autofluor 339 2.1*, Spn PMK inh 12, Abs 340nm 1.1, NADH coupling 10% and Spn MK inh 7.
`O=C(O)COc1ccc2c(c1)OCCO2` gave Autofluor 339 1, Spn PMK inh 8, Abs 340nm 1, NADH coupling 7%, Spn MK inh 8 and Spn DPM-DC inh inactive.
CC1Cc2ccccc2N1C(=O)c1cc2c(=O)n3ccccc3nc2n1C (centres undefined) was read as Autofluor 339 1.7, Spn PMK inh 7, Abs 340nm 1.1, NADH coupling 2%, Spn MK inh 0 and Spn DPM-DC inh inactive.
Screening O=C(Nc1ccc(-c2nc3cccnc3s2)cc1)c1ccco1 returned Autofluor 339 2.1*, Spn PMK inh 0, Abs 340nm 1.3, NADH coupling 0% and Spn MK inh 0.
For N#Cc1nc(-c2ccc(Cl)cc2)oc1NCCc1ccccn1 the results were Autofluor 339 2.4*, Spn PMK inh 0, Abs 340nm 1, NADH coupling 2% and Spn MK inh 7.
For COc1cc2c(cc1OC)-c1cc(NC3CCCCCC3)nc(=O)n1CC2 the results were Autofluor 339 3.3*, Spn PMK inh 9, Abs 340nm 1.1, NADH coupling 9% and Spn MK inh 8.
For COc1cccc(N2CCN(C3CC(=O)N(c4ccc(F)c(Cl)c4)C3=O)CC2)c1 (centres undefined) the results were Autofluor 339 1.1, Spn PMK inh 3, Abs 340nm 1, NADH coupling 4%, Spn MK inh 6 and Spn DPM-DC inh inactive.
Screening Oc1cccc(/C=N/c2c(-c3ccco3)nc3ccccn23)c1 returned Autofluor 339 2.1*, Spn PMK inh 21, Abs 340nm 1.1, NADH coupling 13% and Spn MK inh 5.
COc1cc2nc(N3CCN(C(=O)C4CCCO4)CC3)nc(N)c2cc1OC (centres undefined) was read as Autofluor 339 3.9*, Spn PMK inh 9, Abs 340nm 1.1, NADH coupling 6% and Spn MK inh 3.
Cc1cc(C)c2cc(CN(CC3CCCO3)C(=O)NC3CCCCC3)c(=O)[nH]c2c1 (centres undefined) was read as Autofluor 339 1.4, Spn PMK inh 16, Abs 340nm 1, NADH coupling 5%, Spn MK inh 1 and Spn DPM-DC inh inactive.
